High-throughput results from PubChem.
697 NFkB inh: inhibitors of the PMA/ionomycin-induced NF-kB reporter in 697 B cells. hit rate 0.33% among 330,000. 697 B-cell NF-kB luciferase reporter, 16 h. AID 435022. inhibition, % at 4 µM; in the data active means inhibition above about 35%
Shn3 inh set2: Schnurri-3 reporter inhibition in Clone20 osteoblasts. Clone20 osteoblast Shn3 3'UTR firefly luciferase, 24 h. inhibition, % at 12.5 µM. hit rate 0.52% among 360,000. AID 588674;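 active means mean inhibition of at least 75% with every replicate also reaching 75%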;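 further: 0% = median of neutral control wells and 100% = pilot-screen positive control compound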
Jurkat NFkB inh: inhibitors of the PMA/ionomycin-induced NF-kB reporter in Jurkat cells; inhibition, % at 4 µM; AID 435003; hit rate 0.53% among 330,000; PMA/ionomycin-induced NF-kB luciferase reporter, luminescence; in the data active means inhibition above about 50%
LMP1 NFkB inh: inhibitors of Epstein-Barr LMP1-induced NF-kappaB reporter; LMP1-induced NF-kappaB luciferase reporter cells, luminescence; inhibition, % at 12.5 µM; hit rate 0.69% among 350,000; AID 504558; in the data active means inhibition above about 41%;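 further: 0% = neutral control wells and 100% = reference inhibitor control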
Gli-Sufu antag: blocks Gli-Sufu signaling in a luciferase reporter; inhibition, % at 5 µM; hit rate 0.74% among 340,000; AID 588413; Sufu-KO-LIGHT fibroblasts, Gli luciferase reporter luminescence;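 active means inhibition above about 55%, limit read from the data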;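 further: 0% = DMSO-treated cells and 100% = wells with medium but no cells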
TRPM1 prom inh: inhibitors of MITF-driven TRPM1 promoter in melanoma cells | hit rate 0.83% among 330,000 | SK-MEL-5 TRPM1 promoter luciferase, 24 h | AID 488899 | inhibition, % at 12.5 µM;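 active means mean inhibition across replicates of 60% or more, whatever share of single replicates reaches that level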
Gli antag conf: confirmation of Gli-SUFU pathway antagonists | shares compounds with Gli-Sufu antag | Sufu-KO-LIGHT cells, Gli luciferase reporter, luminescence | inhibition, % at 5 µM | hit rate 40% among 2,500 | AID 602428;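 active means mean inhibition at 5 µM reaching about 45%, limit read from the data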;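 further: plate controls were DMSO-treated cells for no effect and wells lacking cells for full effect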
SufuKO cytotox: counter-screen for Gli-SUFU antagonists: cytotoxicity; shares compounds with Gli-Sufu antag; Sufu-KO-LIGHT cells cytotoxicity, ATP luminescence; cytotoxicity, % at 5 µM; hit rate 32% among 2,500;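 active means mean cytotoxicity at 5 µM above about 25%, limit read from the data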;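 further: cells exposed to compound overnight for roughly 16 to 18 hours; plate controls were DMSO wells with cells for no effect and medium without cells for full effect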
Wnt3a counter: inhibits Wnt3a reporter, counter-screen for Gli-SUFU antagonists; shares compounds with Gli-Sufu antag; Wnt-LIGHT cells, Wnt3a-driven luciferase reporter, luminescence; inhibition, % at 6.25 µM; hit rate 20% among 2,500; AID 651995;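 active means mean inhibition above about 25%, limit read from the data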
The depositor's hits bear a star; . = no result shown. An excerpt weighted towards active compounds, which were near 2.3% of everything screened.

SMILES | 697 NFkB inh | Shn3 inh set2 | Jurkat NFkB inh | LMP1 NFkB inh | Gli-Sufu antag | TRPM1 prom inh | Gli antag conf | SufuKO cytotox | Wnt3a counter
COc1ccc(S(=O)(=O)N2CCCC(C(=O)N3CCOCC3)C2)cc1C (stereo not drawn) | 19.3 | 2.8 | -3.1 | 0.6 | 99.0* | 4.1 | 24.8 | 16.9 | 3.5
CCn1c(=NC(=O)CS(=O)(=O)c2ccccc2)sc2cccc(OC)c21 | -37.6 | 87.2* | 33.8 | 12.4 | 66.6* | -3.5 | 67.1* | 21.5 | 11.7
CCOC(=O)C1(CCOc2ccccc2)CCN(Cc2cccc(F)c2)CC1 | -20.2 | 23.9 | -0.7 | 5.4 | 59.7* | 9.7 | 27.0 | 25.8* | -30.8
O=C(NNC(=O)c1cc([N+](=O)[O-])ccc1Cl)c1cccnc1 | 5.5 | -3.8 | 0.6 | -6.5 | 53.7 | 13.4 | 8.7 | 21.0 | -23.6
CS(=O)(=O)c1ccc(NCC2CCCO2)c([N+](=O)[O-])c1 (stereo not drawn) | 14.2 | -10.9 | 23.4 | 14.4 | -9.8 | 8.4 | . | . | .
CCc1ccccc1NC(=S)N(CCCN(C)C)Cc1cc2cc3c(cc2[nH]c1=O)OCO3 | -9.7 | 56.3 | -20.7 | 5.3 | 22.1 | 24.6 | . | . | .
COc1ccccc1N1CCN(/N=C/c2ccc(O)c(O)c2)CC1 | -63.3 | . | 34.3 | . | 54.6 | . | 24.8 | 0.8 | 18.5
Cc1csc(=Nc2cccnc2)n1Cc1ccco1 | 0.5 | 5.5 | 8.2 | -3.1 | 55.5* | 2.7 | 4.4 | -0.5 | -22.1
CCOC(=O)N1CCN(C(=O)C2CCN(S(=O)(=O)N3CCCC3)CC2)CC1 | -7.7 | -9.7 | -6.1 | 0.0 | 56.2* | 5.0 | 19.8 | 4.7 | 10.7
O=[N+]([O-])c1ccc(Sc2ccccn2)nc1 | 9.5 | -3.1 | 2.1 | 0.6 | 3.2 | 14.9 | . | . | .
C[C@H](NC(=O)[C@@H]1CCC(=O)N1Cc1ccco1)c1ccccc1 | 9.7 | -21.6 | 8.8 | -8.9 | 67.8* | 10.2 | 11.5 | -8.9 | -3.1
Cc1cc(C)n2c(SCCC(C)C)nnc2n1 | -4.4 | -6.2 | -4.4 | -5.8 | 62.5* | -36.9 | -0.6 | 7.6 | -40.5
N=C1CCC(=N)c2c1c(O)c1ccccc1c2O | 12.0 | 3.6 | -1.8 | -7.1 | -3.7 | 35.1 | . | . | .
CCc1c(C)nc2ncnn2c1NCCc1ccccc1 | -13.6 | 60.3 | 8.6 | 20.2 | 22.5 | 15.1 | . | . | .
CC(=O)c1ccc(NC(=O)Nc2ccc(NS(=O)(=O)c3ccc(C)cc3)cc2)cc1 | -6.2 | 41.7 | 1.5 | 1.0 | 75.2* | 7.8 | 21.7 | 5.9 | 25.0*
CC[n+]1c(/C=C/Nc2ccccc2)oc2ccccc21 | 9.3 | -9.5 | 8.6 | -3.1 | 23.6 | -6.1 | . | . | .
CCOC(=O)[C@H]1[C@H]2COc3ccc(OC)cc3[C@@H]2N2C(=O)c3cc(OC)c(OC)cc3NC(=O)[C@@]12C | -6.3 | 3.1 | 6.7 | -55.6 | 98.8* | -6.6 | 17.7 | -9.4 | 13.2
O=c1c2c([nH]c3ccc(Br)cc13)CCCC2 | 6.7 | -10.7 | 6.0 | 2.7 | 8.2 | 3.5 | . | . | .
COc1ccc(O)c(/C=N/NC(=O)c2ccc(CSc3nc(C)cc(C)n3)cc2)c1 | -30.1 | 88.0* | 26.8 | 31.1 | 62.8* | . | 48.4* | 18.6 | 41.3*
CCNC(=S)N(CCN(C)C)Cc1cc2cc(OCC)ccc2[nH]c1=O | -7.1 | 0.5 | 8.8 | 8.4 | 60.3* | -3.7 | 22.6 | 12.2 | -7.5
CCc1ccccc1NC(=S)N(CCCN1CCN(C)CC1)Cc1cccs1 | -1.1 | 6.1 | -0.7 | -11.4 | 54.1 | -10.2 | 16.9 | 3.7 | 13.7
COc1ccc(CCNC(=O)COc2ccccc2[N+](=O)[O-])cc1OC | -18.4 | . | -7.3 | -11.1 | 1.8 | 10.9 | . | . | .
O=C(Nc1ccccc1O)c1nc(Cl)ccc1Cl | 1.0 | 7.7 | 7.5 | 0.6 | 50.1 | 13.8 | 35.7 | 21.8 | -20.3
CCN1C(=O)CCN(C2CCCC2)c2nc(Nc3ccc(C(=O)NC4CCN(C)CC4)cc3OC)ncc21 | . | -10.1 | . | -2.3 | 71.5* | 76.1* | 60.4* | 23.9 | -87.4
COc1ccc(C2CC(c3ccco3)n3ncnc3N2)cc1 (stereo not drawn) | -15.9 | 6.5 | 0.5 | -12.9 | 56.7* | 1.2 | 10.0 | 14.8 | -2.5
SMILES | 697 NFkB inh | Shn3 inh set2 | Jurkat NFkB inh | LMP1 NFkB inh | Gli-Sufu antag | TRPM1 prom inh | Gli antag conf | SufuKO cytotox | Wnt3a counter
COc1cccc(O)c1CN1CCC(C(=O)Nc2ccc(-c3cccc(C)c3)cc2)CC1 | -29.6 | 11.1 | -10.2 | -13.3 | 39.7 | 34.2 | . | . | .
COc1ccccc1NC(=O)Nc1ccc(Cc2ccncc2)cc1 | 0.5 | -7.3 | -1.5 | -8.7 | 50.3 | -29.8 | 14.9 | 6.9 | -37.9
CCOc1ccc(N2Cc3ccccc3C2)cc1 | -111.5 | -31.6 | -77.1 | -14.1 | -57.9 | -64.8 | . | . | .
CCCN1CCC(=O)N([C@H](CSc2ccc(OC)cc2)Cc2ccccc2)CC1 | 11.1 | 56.3 | 12.7 | 2.6 | 52.5 | -0.5 | 48.4* | 18.1 | 10.2
Cc1ccc2[nH]c(=O)c(CN(Cc3cccs3)Cc3nnnn3CC3CCCO3)cc2c1 (stereo not drawn) | -1.7 | 9.0 | 8.5 | -1.3 | 54.2 | -7.7 | 21.1 | 13.7 | -16.9
Cc1cc(NC(=O)C2=C(O)c3ccccc3S(=O)(=O)N2C)no1 | 11.3 | -10.4 | 0.3 | -3.5 | 62.3* | -8.6 | 3.2 | 28.3* | -9.2
CN(C1CCCCC1)S(=O)(=O)c1ccc(NC(=S)NC(=O)c2cccs2)cc1 | 12.2 | 21.9 | 18.7 | -2.2 | 63.0* | -0.6 | 19.3 | 7.9 | 1.2
COCC1CCCCN1C(=O)c1cc(COc2ccc3ncccc3c2)on1 (stereo not drawn) | -22.0 | 88.7* | 42.1 | 15.8 | 71.8* | 28.3 | 59.3* | 21.6 | 33.7*
Cc1nnsc1C(=O)Nc1ccc(S(=O)(=O)N2CCC(C)CC2)cc1 | -61.1 | 48.6 | 11.9 | 10.9 | 54.4 | 29.1 | 27.6 | 22.5 | -58.8
O=C1c2ccccc2-c2nnc(-c3ccccc3)cc21 | -95.7 | 9.1 | -41.1 | 3.9 | -14.1 | -0.4 | . | . | .
CCOC(=O)N1CCN(C(=O)Cn2cc3c(n2)CCCC3)CC1 | 27.4 | 2.6 | 3.1 | 3.0 | -36.0 | 5.9 | . | . | .
COc1ccc(-n2cc(-c3ccc(OC(F)F)cc3)[n+]3c2CCCCC3)cc1 | -15.6 | 62.5 | 4.6 | 8.4 | 81.4* | 26.1 | 82.9* | 32.6* | 9.0
Cc1ccc(N(CC(=O)NCc2ccc(F)cc2)S(=O)(=O)c2c(C)n[nH]c2C)cc1 | -46.6 | -6.7 | -4.6 | 0.5 | 73.2* | 9.3 | 14.0 | 7.3 | -48.9
CCOC(=O)CSc1c(-c2cccs2)[nH]c2ccccc12 | 2.3 | 15.8 | 2.7 | -0.9 | 52.2 | 4.4 | 65.1* | 4.5 | 14.3
Cc1c(N=Cc2nc3ccccc3n2C)c(=O)n(-c2ccccc2)n1C | -2.4 | -7.3 | 4.8 | -8.5 | -14.7 | 6.3 | . | . | .
